Source: PubChem BioAssay AID1259325 (C. David Weaver Laboratory, Vanderbilt University, 2017)
Hit rate of the full screen: of about 63,000 compounds, about 30 (0.05%) were called active. The rule behind the calls is not given here. A selection follows.

target: G protein-activated inward rectifier potassium channel 2 (Homo sapiens) (UniProt P48051); test: opens human GIRK2 potassium channels (AID 1259325); settings: HEK293-GIRK2 thallium flux, Thallos fluorescence, MPD
Sequence (P48051 whole entry, looked up): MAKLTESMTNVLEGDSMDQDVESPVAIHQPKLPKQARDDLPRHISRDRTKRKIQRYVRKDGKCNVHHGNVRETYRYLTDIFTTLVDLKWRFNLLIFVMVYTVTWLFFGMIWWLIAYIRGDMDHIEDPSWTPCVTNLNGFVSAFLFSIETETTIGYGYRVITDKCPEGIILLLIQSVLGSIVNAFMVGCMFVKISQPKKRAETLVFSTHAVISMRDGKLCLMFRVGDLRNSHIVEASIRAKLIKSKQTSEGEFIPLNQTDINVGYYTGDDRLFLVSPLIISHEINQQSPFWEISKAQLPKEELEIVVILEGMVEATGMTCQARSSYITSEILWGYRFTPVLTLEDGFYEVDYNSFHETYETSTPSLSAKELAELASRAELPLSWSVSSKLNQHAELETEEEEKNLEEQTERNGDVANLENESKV

outcome, inactive:
Cc1nc(-c2ccc(N3CCN(C(=O)NCc4ccc(F)cc4)CC3)nc2)no1, O=C(Cc1ccc(F)cc1)N1CC(c2nc(-c3cccnc3)no2)C1, CCc1cc(=O)n(CCNC(=O)COc2ccc(F)cc2F)cn1, COc1ccc(S(=O)(=O)Nc2ccc3c(c2)N(C(=O)c2ccccc2)CCC3)cc1F, NC(=O)c1ccccc1OCC#CCNC(=O)c1ccc(=O)[nH]c1, COC(=O)c1ccc2c(=O)n(-c3cc(OC)cc(OC)c3)c(N3CCSCC3)nc2c1, Cc1cc(C(=O)Nc2nc(C(=O)N3CCN(c4cc(Cl)ccc4C)CC3)co2)no1, Cc1nc(-c2cccc(NC(=O)c3coc(NC(=O)c4cnccn4)n3)c2)cs1, COc1ccc(NC(=O)Cn2c(=O)nc(N3CCC(C)CC3)c3ccccc32)cc1Cl, CC(C)c1nnc(C2CCN(Cc3cccnc3)CC2)o1, CN1CCC(n2cnc(-c3ccc(F)cc3)c2-c2ccnc(N)n2)CC1, Cc1ccccc1N1CCN(c2nccn3c(=O)n(CC(=O)Nc4ccc(Cl)cc4)nc23)CC1, Cn1c(=O)c2c(nc(SCCO)n2Cc2ccccc2)n(C)c1=O, O=C(CSc1nnc(Cn2ccc(=O)[nH]c2=O)o1)N1CCC(Cc2ccccc2)CC1, COc1ccc(-c2cc3nn(CC(=O)NCc4ccccc4Cl)c(=O)n3c(C)n2)cc1, COc1cccc(NC(=O)c2cn(CC(O)c3ccccc3)nn2)c1 (configuration not stated), CN(C)CCn1c2c(c(=S)[nH]c1=O)CCC2, CCOC(=O)CCC(=O)N1CCN(Cc2csc(-c3ccccc3)n2)CC1, Cc1cc(N2CCN(C(=O)NC3CCCC3)CC2)ncn1, COc1ccc(C)cc1N1CCn2c1nc1c2c(=O)n(Cc2cccc(C)c2)c(=O)n1C, Nc1nc(Nc2ccc(F)c(F)c2)ncc1[N+](=O)[O-], O=C(NCc1cccs1)N1C2CCC1COC2, CN1CCC(CNC(=O)c2cc(Br)ccc2Cl)CC1, COc1ccccc1C(=O)NCCN1CCN(c2ccccc2OC)CC1, CCNC(=O)c1cn(-c2ccc(SCC(=O)Nc3ccc(C)cc3)nn2)cn1, Cn1cnnc1SCCNC(=O)CNC(=O)c1ccc(=O)[nH]c1, CC(C)c1ccccc1NC(=O)Cc1cc(=O)[nH]c(SCc2ccc(F)cc2)n1, O=C(NCc1ccccc1)Nc1nnc(-c2ccco2)o1, NC(=O)c1ccccc1OCC#CCNC(=O)C1CCC1, Cc1cc(C(O)CCNC(=O)Nc2ccccc2)c(C)o1 (configuration not stated), C#CCSc1nnc(N2CCN(c3ccccc3OC)CC2)s1, O=C(c1ccncc1)N1CCc2cc(S(=O)(=O)N3CCOCC3)ccc21, COc1ccc(NC(=O)C(=O)NCCC2=CCCCC2)cc1Cl, COc1ccc(-n2c(C)c(C)n3c4c(=O)n(CC(C)C)c(=O)n(C)c4nc23)cc1, CCOc1ccccc1C(=O)Nn1cnc2c(cnn2-c2cccc(Cl)c2)c1=O, CCN(CC)C(=O)Oc1ccc2c(=O)c(-c3ccc(Br)cc3)coc2c1, COc1ccccc1N1CCN(CCNC(=O)c2ccc(F)cc2)CC1, CCOC(=O)c1ccc(NC(=O)c2coc(NC(=O)C3CC3)n2)cc1, CCN(CC)c1ccc(-c2noc(CN3CCN(c4cccc(C)c4)CC3)n2)cn1, CCCCCn1c(=O)c2c(nc3n2CC(C)CN3c2ccc(Oc3ccccc3)cc2)n(C)c1=O (configuration not stated), Cc1cc(C(=O)NCC#CCOc2ccc3c(c2)OCO3)c(C)o1, COc1cc(OC)cc(N(C)S(=O)(=O)c2ccsc2-c2nc(-c3cccc(C)c3)no2)c1, O=C(CSc1nnc(-c2ccc(Cl)cc2)c2ccccc12)N1CCOCC1, Cc1csc(SCC2CCN(S(=O)(=O)c3cccc(C(F)(F)F)c3)CC2)n1, CC(C)(C)OC(=O)COc1ccc2c(c1)O/C(=C\c1cc(Cl)cc3c1OCOC3)C2=O, Cc1nc(SCc2ccccc2)[nH]c(=O)c1CC(=O)Nc1ccc(C(C)C)cc1, Cc1ccc(S(=O)(=O)N(Cc2ccc(Cl)cc2)C(=O)N2CCN(C)CC2)cc1, COc1ccc(C)c2sc(N(CCCn3ccnc3)C(=O)/C=C/c3cccs3)nc12, CCC(C(=O)Nc1cc(F)ccc1F)n1cc(-c2nc(-c3cnccn3)no2)ccc1=O (configuration not stated), COc1cc(NC(=O)Cn2cnc3c(-c4ccc(Cl)cc4)csc3c2=O)cc(OC)c1, COc1ccccc1OCC#CCNC(=O)c1cnccn1, Cc1cc(C)c2c(c1)c(=O)c1c(n2C)CCN(C(=O)Nc2cc(Cl)ccc2C)C1, COc1ccc(C2(CNC(=O)C3CCN(S(C)(=O)=O)CC3)CCOCC2)cc1, O=C(CSc1cc(C(F)(F)F)c2cc3c(cc2n1)OCO3)NCc1ccco1, O=C(Cc1ccc(NS(=O)(=O)c2c(F)cccc2F)cc1)NCc1cccs1, Cc1nn(-c2ncc(NC(=O)c3cccc4ccccc34)cn2)c(C)c1C, Cc1nc(C)c(-c2nnc(NC(=O)COc3cccc4c3OC(C)(C)C4)o2)s1, COc1ccc(F)cc1S(=O)(=O)N1CCN=C1c1ccccc1, O=C(CSCc1ccccc1)Nc1cnoc1, COc1ccc(Cn2cc(S(=O)(=O)N3CCCCC3)ccc2=O)cc1F, O=C(CC1CCCC1)N(CCc1cccs1)Cc1ccoc1, Cc1cc(SCC(=O)c2ccc3c(c2)OCO3)nc(C(C)C)n1, C=C(C)COc1ccc(-c2nc(N)nc(C(F)(F)F)c2-c2ccccc2OC)c(O)c1, CCOC(=O)C1CCc2sc(NC(=O)C3CCCN(Cc4nc(-c5cccnc5)no4)C3)nc21 (configuration not stated), CCOC(=O)CN1CCC(c2nnc(-c3ccc(F)cc3)o2)CC1, CCOC(=O)c1cnn2ccc(NC(=O)C(c3ccccc3)c3ccccc3)cc12, O=C1CC(c2nc3ccccc3n2CCOc2ccccc2)CN1c1ccccc1 (configuration not stated), COc1ccccc1N1CCN(CC(=O)N2CCN(S(C)(=O)=O)CC2)C1=O, COc1ccccc1NC(=O)CN1N=NC2C(=O)N(c3ccc(F)c(F)c3)C(=O)C21 (configuration not stated), CCOc1ccc(C2C(C(=O)c3sc(C)nc3C)=C(O)C(=O)N2CCCN(C)C)cc1 (configuration not stated), CN(C)C(CNC(=O)C1c2ccccc2Oc2ccccc21)c1cccn1C (configuration not stated), CCCN(C)c1nccn2c(=O)n(CC(=O)Nc3cccc(CC)c3)nc12, CCOC(=O)c1ccc(NC(=O)Cn2ccn(Cc3ccc(Cl)cc3)c(=O)c2=O)cc1, Cc1nc(C)c(-c2ccc(=O)n(CCNC(=O)C3CCN(S(C)(=O)=O)CC3)n2)s1, O=C(c1ccc2c(c1)OCO2)N1CCC(CSc2ccccn2)CC1, COc1ccc(S(=O)(=O)N2CCCOC2CNC(=O)C(=O)NCc2ccc(C)cc2)cc1OC (configuration not stated), Cn1c(=O)n(CCc2ccccc2)c(=O)c2c(N3CCN(C(=O)c4ccco4)CC3)ccnc21, COc1cccc(CSc2nc(C)c(CC(=O)NCc3cccs3)c(=O)[nH]2)c1, COc1ccc(NC(=O)CSc2nnc(C3CC(=O)N(c4ccc(C)cc4)C3)o2)cc1 (configuration not stated), O=C(O)CCC/C=C\C[C@@H]1C(/C=C/[C@@H](O)COc2cccc(C(F)(F)F)c2)[C@H](O)C[C@@H]1O (some centres not stated), O=C(CSc1ccc(-c2nc(-c3ccccc3)no2)cn1)NCc1ccc2c(c1)OCO2, CCCNC(=O)Cn1nc2c(c1NC(=O)COc1ccccc1F)CSC2, O=C(COc1ccc(Cl)cc1)Nc1ccc(N2CCCCS2(=O)=O)cc1, O=C1CC(C(=O)Nc2ccccc2Cl)n2c(nc3ccccc32)N1 (configuration not stated), COCCNC(=O)c1[nH]c2ccccc2c1NC(=O)c1cccc(C)c1, COc1cc(/C=C2\Oc3c4c(cc(C)c3C2=O)OCN(C2CC2)C4)cc(OC)c1OC, CCc1ccc(NC(=O)NCCNc2cc(Nc3ccccn3)ncn2)cc1, Cc1cc(C)n(-c2cc(SCC(=O)N3CCCC3)ncn2)n1, COc1ccc(-c2ccc(C)c(NC(=O)c3cc4ccccc4oc3=O)c2)nn1, Cn1cccc(C(=O)Nc2ccc3c(c2)CCC(=O)N3)c1=O, O=C(CCn1c(=O)oc2ccc(Cl)cc21)N1CCN(c2ccccc2Cl)CC1, COc1cccc(OCc2nc3c(C)cccc3[nH]2)c1, CCC(C)c1ccc(Cn2c(CO)nc3ccccc32)cc1 (configuration not stated), CC(=O)c1cccc(NC(=O)CCCn2cnc(-c3ccc(F)cc3)cc2=O)c1, COCCn1c(SCc2nc(-c3ccc(Cl)cc3)no2)nc2cc3c(cc2c1=O)OCO3, CCOc1cc(C(=O)Nc2ccc3c(c2)N(C(C)=O)CCC3)cc(OCC)c1OCC, Cn1cnnc1SCc1cc(=O)c(OCC(=O)NCc2ccco2)co1, COC(=O)c1[nH]c(C)c(C(O)=C2C(=O)C(=O)N(CCCN(C)C)C2c2cccs2)c1C (configuration not stated), O=C(Nc1nc(-c2cc3ccccc3o2)cs1)c1ccc(S(=O)(=O)N2CCOCC2)cc1, Cc1ccnc(Nc2cc(NCCNC(=O)Nc3cccc(Cl)c3)ncn2)c1, COc1cccc(NC(=O)CSc2ncc(S(=O)(=O)c3ccc(Cl)cc3)c(=O)[nH]2)c1, O=S(=O)(Cc1nc(-c2cccc(Cl)c2)no1)c1ccccc1
